The results in this text go back to the supplement of paper PMC7184167.

The structures appear in SMILES notation. Counter-ions that a name gives are not always drawn.

This test concerns replication-induced senescent mouse newborn dermal fibroblasts (NBF). The test can be described thus: relative cell viability of senescent cells (fraction); higher = less killing of senescent cells. Conditions: 1 µM; 3 days. On the procedure: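 Replication-induced senescent newborn mouse skin fibroblasts (NBFs) in 24-well plates were treated with a Selleck FDA-approved drug library at 1 µM for 3 days.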
In the case of `NC(=O)c1ncn([C@@H]2O[C@H](CO)[C@@H](O)[C@H]2O)c1N` [AICAR (Acadesine)], the relative cell viability is 1.02.
In the case of `OCCN(CCO)c1nc(N2CCCCC2)c2nc(N(CCO)CCO)nc(N3CCCCC3)c2n1` [Dipyridamole], the relative cell viability is 1.
Then `Oc1ncnc2[nH]ncc12` [Allopurinol], with 0.796; and `Nc1ccccc1NC(=O)c1ccc(CNc2nccc(-c3cccnc3)n2)cc1` [Mocetinostat (MGCD0103)], with 0.36.
`CC(=O)Nc1ccc(O)cc1` [Acetaminophen] gave a relative cell viability of 0.803.
Molecule `CCN1CCN(C(=O)N[C@@H](C(=O)N[C@@H]2C(=O)N3C(C(=O)O)=C(CSc4nnnn4C)CS[C@H]23)c2ccc(O)cc2)C(=O)C1=O` [Cefoperazone] registered a relative cell viability of 1.03.
Consider `Clc1ccc2nsnc2c1NC1=NCCN1` [Tizanidine HCl], for which the relative cell viability amounted to 0.994.
Then `O=c1[nH]c(=O)n([C@H]2C[C@H](O)[C@@H](CO)O2)cc1I` [Idoxuridine], with 0.949; and `COC(=O)N[C@H](C(=O)N[C@@H](Cc1ccccc1)[C@@H](O)CN(Cc1ccc(-c2ccccn2)cc1)NC(=O)[C@@H](NC(=O)OC)C(C)(C)C)C(C)(C)C` [Atazanavir Sulfate], with 0.988.
Then `Cc1ccc(NC(=O)c2ccc(CN3CCN(C)CC3)cc2)cc1Nc1nccc(-c2cccnc2)n1` [Imatinib Mesylate (STI571)], with 0.939; and `O=C(O)CSCC(=O)NC1CCSC1=O` (stereo not given) [Erdosteine], with 0.979; and `O=C(O)c1cc(/N=N/c2ccc(S(=O)(=O)Nc3ccccn3)cc2)ccc1O` [Sulfasalazine], with 1.3.
As to `C[C@]12C=CC(=O)C=C1CC[C@@H]1[C@@H]2C(=O)C[C@@]2(C)[C@H]1CC[C@]2(O)C(=O)CO` [Prednisone], the relative cell viability was 0.875.
Then `c1ccc2[nH]c(-c3cscn3)nc2c1` [Thiabendazole], with 1.03.
In turn, `C#C[C@]1(O)CC[C@H]2[C@@H]3CCc4cc(O)ccc4[C@H]3CC[C@@]21C` [Ethinyl Estradiol] displayed a relative cell viability of 0.86.
For `COCCc1ccc(OCC(O)CNC(C)C)cc1` (stereo not given) [Metoprolol Tartrate], the relative cell viability came out at 1.1.
In the case of `CCCc1cc(C(N)=S)ccn1` [Protionamide], the relative cell viability was found to be 1.02.
Then `COc1ccc(/C=C/C(=O)Nc2ccccc2C(=O)O)cc1OC` [Tranilast], with 1; and `CN1CCN(CCOc2cc(OC3CCOCC3)c3c(Nc4c(Cl)ccc5c4OCO5)ncnc3c2)CC1` [Saracatinib (AZD0530)], with 0.626.
Then `CCCCC(=O)N(Cc1ccc(-c2ccccc2-c2nnn[nH]2)cc1)[C@H](C(=O)O)C(C)C` [Valsartan], with 0.897; and `CC(C)[N+]1(C)[C@@H]2CC[C@H]1C[C@@H](OC(=O)C(CO)c1ccccc1)C2` (stereo not given in full) [Ipratropium Bromide], with 0.902.
Molecule `Cc1nc2n(c(=O)c1CCN1CCC(c3noc4cc(F)ccc34)CC1)CCCC2` [Risperidone] showed a relative cell viability of 0.76.
Regarding `CN1CCC[C@@H]1CCO[C@](C)(c1ccccc1)c1ccc(Cl)cc1` [Clemastine Fumarate], the relative cell viability was 1.07.
Regarding `NCCCC(O)(P(=O)(O)O)P(=O)(O)O` [Alendronate sodium trihydrate], the relative cell viability was found to be 0.251.
The molecule `Cc1cccc(Nc2ccncc2S(=O)(=O)NC(=O)NC(C)C)c1` [Torsemide] had a relative cell viability of 0.965.
Then `CC(C)OC(=O)OCOP(=O)(CO[C@H](C)Cn1cnc2c(N)ncnc21)OCOC(=O)OC(C)C` [Tenofovir Disoproxil Fumarate], with 0.84; and `c1ccc(-c2ccc(C(c3ccccc3)n3ccnc3)cc2)cc1` (stereo not given) [Bifonazole], with 0.877; and `CCOc1ccccc1OCCN[C@H](C)Cc1ccc(OC)c(S(N)(=O)=O)c1` [Tamsulosin hydrochloride], with 1.1.
Regarding `O=C(CCCCCCC(=O)Nc1ccccc1)NO` [Vorinostat (SAHA, MK0683)], the relative cell viability was found to be 0.75.
`COC(=O)C1=C(C)NC(C)=C(C(=O)OC)C1c1ccccc1[N+](=O)[O-]` [Nifedipine] returned a relative cell viability of 1.01.
For `CCC(C)(C)C(=O)O[C@H]1C[C@@H](C)C=C2C=C[C@H](C)[C@H](CC[C@@H]3C[C@@H](O)CC(=O)O3)[C@H]21` [Simvastatin], the relative cell viability is 0.965.
Turning to `Nc1ncnc2c1ncn2[C@@H]1O[C@H](CO)[C@@H](O)[C@H]1O` [Adenosine], the relative cell viability came to 0.937.
Regarding `COCCOC(=O)C1=C(C)NC(C)=C(C(=O)OC(C)C)C1c1cccc([N+](=O)[O-])c1` (stereo not given) [Nimodipine], the relative cell viability is 1.15.
Consider `COc1ccc(-c2nc3cc(C4=NNC(=O)CC4C)ccc3[nH]2)cc1` (stereo not given) [Pimobendan], for which the relative cell viability was found to be 0.639.
`COC(=O)Nc1nc2cc(C(=O)c3ccc(F)cc3)ccc2[nH]1` [Flubendazole] came in with a relative cell viability of 0.886.
`CC(C)c1nc(CN(C)C(=O)N[C@H](C(=O)N[C@@H](Cc2ccccc2)C[C@H](O)[C@H](Cc2ccccc2)NC(=O)OCc2cncs2)C(C)C)cs1` [Ritonavir] gave a relative cell viability of 1.15.
For the molecule `Clc1ccc(Nc2nnc(Cc3ccncc3)c3ccccc23)cc1` [Vatalanib (PTK787) 2HCl], the relative cell viability was 0.741.
Turning to `NC(=O)N1c2ccccc2CC(=O)c2ccccc21` [Oxcarbazepine], the relative cell viability was determined as 0.905.
Turning to `NS(=O)(=O)c1cc2c(cc1Cl)N=CNS2(=O)=O` [Chlorothiazide], the relative cell viability worked out at 0.952.
Molecule `Nc1nc(=O)[nH]cc1F` [Flucytosine] came in with a relative cell viability of 0.996.
